BoNT F protease = blocks Botulinum neurotoxin F light chain protease | Multiplex microsphere protease cleavage assay, flow cytometry | 0.22% of 360,000 active | inhibition, % at 10 µM; in the data active means inhibition above about 35%, passing the limit was not always enough; inconclusive means no clear call, values can overlap the other calls
VHR inh abs = inhibitors of human VHR1 phosphatase (DUSP3). P51452. recombinant VHR phosphatase, pNPP absorbance. inhibition, % at 13.3 µM. 0.52% of 290,000 active; in the data active means inhibition above about 50%
SARS 3CLpro inh = SARS-CoV 3CLpro protease inhibition; AID 1706; P0C6X7; 0.14% of 290,000 active; inhibition, % at 6 µM; recombinant SARS-CoV 3CLpro, quenched FRET peptide cleavage; in the data active means inhibition above about 12%
BoNT A protease = BoNT A light chain protease inhibition | 0.17% of 360,000 active | inhibition, % at 10 µM | multiplex microsphere protease substrate cleavage, flow cytometry | AID 588499
Anthrax LF prot = anthrax lethal factor protease inhibition. 0.12% of 360,000 active. multiplex microsphere protease cleavage assay, LF. inhibition, % at 10 µM. AID 588501. P15917
Target sequence (P15917 whole entry, looked up): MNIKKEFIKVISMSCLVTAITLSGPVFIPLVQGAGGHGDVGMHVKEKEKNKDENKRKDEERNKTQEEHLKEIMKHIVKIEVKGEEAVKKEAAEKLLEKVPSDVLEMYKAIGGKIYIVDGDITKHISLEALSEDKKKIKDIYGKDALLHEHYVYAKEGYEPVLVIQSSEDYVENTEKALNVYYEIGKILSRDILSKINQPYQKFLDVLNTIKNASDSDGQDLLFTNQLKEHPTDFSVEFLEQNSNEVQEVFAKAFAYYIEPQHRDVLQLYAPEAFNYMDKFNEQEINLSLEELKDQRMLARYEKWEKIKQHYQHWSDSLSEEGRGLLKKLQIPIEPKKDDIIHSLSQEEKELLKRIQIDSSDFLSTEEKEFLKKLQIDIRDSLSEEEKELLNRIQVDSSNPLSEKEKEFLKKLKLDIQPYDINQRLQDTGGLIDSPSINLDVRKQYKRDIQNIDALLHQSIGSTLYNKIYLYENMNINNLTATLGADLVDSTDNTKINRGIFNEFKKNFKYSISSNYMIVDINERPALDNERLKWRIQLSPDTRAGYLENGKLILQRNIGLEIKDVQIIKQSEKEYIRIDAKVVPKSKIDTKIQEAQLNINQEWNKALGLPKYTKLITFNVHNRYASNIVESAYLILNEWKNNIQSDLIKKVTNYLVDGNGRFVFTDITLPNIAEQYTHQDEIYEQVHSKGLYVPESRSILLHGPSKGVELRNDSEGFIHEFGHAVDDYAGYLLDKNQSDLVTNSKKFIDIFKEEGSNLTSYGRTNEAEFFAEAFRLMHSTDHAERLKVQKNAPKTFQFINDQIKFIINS
Autofluor counter = flagged as autofluorescent in microsphere protease counterscreen; fluorescence intensity (concentration not given with the values); compound autofluorescence counterscreen, microsphere flow cytometry; active compounds read high; AID 624483; 3.1% of 360,000 active; in the data active means fluorescence intensity above about 16000; inconclusive means no clear call, values can overlap the other calls
Numbers stand for hits; – = inactive; ? = inconclusive; · = not tested or not shown. An excerpt weighted towards active compounds, which were near 3.9% of everything screened. Unless noted, no stated cut-off is given here; in the data, active means inhibition above about 30%; inconclusive means no clear call, values can overlap the other calls; inactive means below that.

SMILES	BoNT F protease	VHR inh abs	SARS 3CLpro inh	BoNT A protease	Anthrax LF prot	Autofluor counter
CCCCC(=O)Nc1c(-c2cccc(OC)c2)c(=O)c2ccccc2n1C	–	58.2	–	–	–	–
COc1ccc(-c2sc3cc(OC)c(OC)cc3c2-c2ccc(O)cc2)cc1	–	·	·	–	–	–
CC(=O)c1cccc(NC(=O)C2Cc3c(-c4cccc(C(N)=O)c4)ccnc3O2)c1 (stereo not drawn)	–	·	·	–	–	–
COc1ccccc1NC(=O)c1cccs1	–	–	–	–	–	16647
COc1ccccc1CN1C(=O)CN(C2CCCC2)C(=O)C1c1ccc(F)cc1 (stereo not drawn)	–	–	–	?	–	16593
CC(C)C(=O)N1CCN(c2ccc(NC(=O)c3ccc4c(c3)OCCO4)cc2Cl)CC1	–	–	–	?	–	16164
Cc1ccc(CSCC(=O)Nc2ccc3c(c2)OCO3)cc1	–	–	–	–	–	22179
CCOc1ccc2[nH]c3c(N4CCN(c5ccccn5)CC4)ncnc3c2c1	–	–	–	–	–	18129
Cc1cn(C2CC(OC(=O)C(C)C)C(CO)O2)c(=O)[nH]c1=O (stereo not drawn)	–	·	·	–	–	–
CCOC(=O)c1cccc(NC(=O)CSc2nnnn2C)c1	–	–	–	–	–	–
COC(=O)CCc1c(C)c(C#N)c2nc3ccccc3n2c1N1CCCC1	–	–	–	–	–	22382
O=C(Nc1ccc(N2CCCCC2)cc1)c1ccc2c(c1)OCCO2	–	–	–	?	–	23082
CCOc1ccccc1C(=O)OCC(=O)Nc1cc(S(=O)(=O)N2CCOCC2)ccc1C	–	·	·	–	–	–
COc1cc(C(=O)N2CCN(C(=O)C(Cc3cc(C)ccc3C)NC(C)=O)CC2)cc(OC)c1OC (stereo not drawn)	–	–	–	–	–	22028
O=C(OCc1cn([C@@H]2C[C@H](c3ccccc3)N(C(=O)C3CCCCC3)C[C@H]2O)nn1)c1ccccc1	–	·	·	–	–	–
COc1ccc(CC(NC(C)=O)C(=O)NC2CCN(C(=O)c3ccncc3)CC2)cc1OC (stereo not drawn)	–	–	–	–	–	–
CCOc1ccc(-c2nnc(SCC(=O)N(CC)CC)n2N)cc1	–	–	–	–	–	21180
CC(C)CCN1CCN(CC(c2ccccc2)c2ccccc2)CC1CCO (stereo not drawn)	–	–	–	–	–	–
CC1(c2ccc(OC(F)F)cc2)NC(=O)N(CC(=O)N2CCN(C(=O)c3ccco3)CC2)C1=O (stereo not drawn)	–	·	·	–	–	–
Cc1nc2nc(SCC(=O)NCc3ccco3)nn2c(C)c1Cc1c(F)cccc1Cl	–	51.0	–	–	–	–
CCN(CC(=O)NC(C)(C)C)C(=O)CCl	–	–	–	–	–	–
CCOC(=O)CCc1c(C)c(C#N)c2nc3ccccc3n2c1-n1ccnc1	–	–	–	–	–	–
O=C(O)C1(c2ccccc2)CCN(S(=O)(=O)c2ccc(Br)cc2)CC1	–	–	–	–	–	–
CCN1/C(=C/C=C/c2oc3ccc(-c4ccccc4)cc3[n+]2CC)Oc2ccc(-c3ccccc3)cc21	–	–	–	43	–	70271
C/C(=N/NS(=O)(=O)c1ccc(Br)cc1)c1cccc(NC(=O)C2CC2)c1	–	·	·	–	–	–
SMILES	BoNT F protease	VHR inh abs	SARS 3CLpro inh	BoNT A protease	Anthrax LF prot	Autofluor counter
COc1cc(-c2nnc(-c3ccccc3)o2)cc(OC)c1OC	–	–	–	–	–	–
CC1CCCN(CCOCCOc2ccc(Cl)cc2Br)C1 (stereo not drawn)	–	–	–	–	–	21666
CON(C)C(=O)Nc1ccc(Cl)cc1	–	–	–	–	–	16992
Cc1c(C)c2ccc(OC(C)C(=O)NCc3ccccn3)cc2oc1=O (stereo not drawn)	–	–	–	–	–	–
CCOC(=O)N1CCN(S(=O)(=O)c2ccc(NC(C)=O)cc2)CC1	–	52.0	–	–	–	–
CSc1nc(N2CCOCC2)c2ccccc2n1	–	–	–	–	–	23367
Cc1cc(C(F)(F)F)nn1CC(=O)Nc1ccc2c(c1)OCO2	–	–	–	–	–	–
CCOC(=O)c1cnc(Nc2nc3ccccc3o2)nc1C	–	–	–	–	–	20539
O=c1c(=NNc2ccccc2Cl)c(=O)c2ccccc12	–	–	–	–	–	–
O=C(O)c1ccc2c(c1)C(=O)N(CCc1c[nH]c3ccccc13)C2=O	–	–	–	–	–	–
Cc1cccc(NC(=O)N2CCCC2)c1	–	52	–	–	–	–
O=C(CCCSc1nc2ccccc2[nH]1)Nc1nnc(-c2ccccc2)o1	–	–	–	?	–	22546
C/C(Nc1ccc(Cl)c(Cl)c1)=C1/CCOC1=O	–	·	·	–	–	–
